Reference: the supplement of paper PMC9446081
± gives the standard deviation of the averaged measurements.

Columns and labels:
Test in all cases: relative enzymatic activity vs untreated control (fraction); higher = less inhibition
Details in all cases: 100 µM; incubation time: 2 h at 37 C
[1] = tested on: DNA gyrase
Procedure: (§1)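 In vitro enzymatic inhibition assays (ProFoldin kits) for 12 purified essential E. coli enzymes or complexes, each treated with 218 active antibacterial compounds at 100 µM for 2 h at 37°C. Read-outs were fluorescence or absorbance (phosphate detection, dye binding), converted to activity via standard curves and expressed relative to untreated DMSO controls.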

[2] = molecular target: DNA helicase (UniProt P0ACB1)
Procedure: as §1

[3] = molecular target: DNA ligase (UniProt B1XA82)
Procedure: as §1

[4] = molecular target: DNA polymerase (UniProt P10443)
Procedure: as §1

[5] = molecular target: DNA primase (UniProt P0ABS7)
Procedure: as §1

[6] = molecular target: GlmU (UniProt A7ZTU1)
Procedure: as §1

[7] = molecular target: Guanlyate kinase (UniProt Q0TBG1)
Procedure: as §1

[8] = molecular target: MurA (UniProt Q3YX52)
Procedure: as §1

[9] = molecular target: T1, MurD (UniProt P14900)
T1 sequence (whole entry): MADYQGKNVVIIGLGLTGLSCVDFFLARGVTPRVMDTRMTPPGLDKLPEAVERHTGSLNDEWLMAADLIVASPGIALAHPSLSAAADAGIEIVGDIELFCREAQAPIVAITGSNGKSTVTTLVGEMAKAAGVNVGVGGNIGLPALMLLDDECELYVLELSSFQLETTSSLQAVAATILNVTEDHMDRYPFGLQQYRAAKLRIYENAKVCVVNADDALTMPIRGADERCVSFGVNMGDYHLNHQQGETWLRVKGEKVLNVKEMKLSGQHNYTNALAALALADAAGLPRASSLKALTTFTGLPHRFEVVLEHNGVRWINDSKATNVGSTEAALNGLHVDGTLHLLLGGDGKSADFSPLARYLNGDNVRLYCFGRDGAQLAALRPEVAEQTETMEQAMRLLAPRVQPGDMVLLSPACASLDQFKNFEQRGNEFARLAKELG
Procedure: as §1

[10] = molecular target: T2, MurF (UniProt P11880)
T2 sequence (whole entry): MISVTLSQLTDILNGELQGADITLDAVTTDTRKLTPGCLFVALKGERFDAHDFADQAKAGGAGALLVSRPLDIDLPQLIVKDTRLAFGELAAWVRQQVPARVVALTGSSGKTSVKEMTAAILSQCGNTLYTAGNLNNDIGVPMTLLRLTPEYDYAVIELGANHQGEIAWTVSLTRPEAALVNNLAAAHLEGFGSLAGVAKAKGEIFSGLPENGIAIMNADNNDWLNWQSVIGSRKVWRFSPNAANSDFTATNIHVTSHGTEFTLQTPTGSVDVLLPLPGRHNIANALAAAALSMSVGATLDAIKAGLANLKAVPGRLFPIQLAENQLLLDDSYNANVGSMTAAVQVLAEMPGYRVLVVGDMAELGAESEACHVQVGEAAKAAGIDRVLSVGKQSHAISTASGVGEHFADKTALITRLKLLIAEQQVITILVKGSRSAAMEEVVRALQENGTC
Procedure: as §1

[11] = tested on: RNA polymerase
Procedure: as §1

Sequence of DNA helicase (P0ACB1 whole entry): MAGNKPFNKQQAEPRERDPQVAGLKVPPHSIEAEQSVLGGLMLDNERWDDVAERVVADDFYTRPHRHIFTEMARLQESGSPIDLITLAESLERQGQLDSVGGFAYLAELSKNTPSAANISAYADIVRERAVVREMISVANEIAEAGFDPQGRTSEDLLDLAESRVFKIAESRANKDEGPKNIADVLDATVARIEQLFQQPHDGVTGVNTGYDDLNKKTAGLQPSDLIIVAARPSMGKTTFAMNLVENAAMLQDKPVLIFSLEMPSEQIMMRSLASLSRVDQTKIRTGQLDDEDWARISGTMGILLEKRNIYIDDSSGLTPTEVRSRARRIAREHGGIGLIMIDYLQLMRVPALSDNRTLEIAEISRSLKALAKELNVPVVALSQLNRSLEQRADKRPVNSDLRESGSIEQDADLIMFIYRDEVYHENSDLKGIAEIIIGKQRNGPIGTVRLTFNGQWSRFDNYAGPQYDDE
Sequence of DNA ligase (B1XA82 whole entry): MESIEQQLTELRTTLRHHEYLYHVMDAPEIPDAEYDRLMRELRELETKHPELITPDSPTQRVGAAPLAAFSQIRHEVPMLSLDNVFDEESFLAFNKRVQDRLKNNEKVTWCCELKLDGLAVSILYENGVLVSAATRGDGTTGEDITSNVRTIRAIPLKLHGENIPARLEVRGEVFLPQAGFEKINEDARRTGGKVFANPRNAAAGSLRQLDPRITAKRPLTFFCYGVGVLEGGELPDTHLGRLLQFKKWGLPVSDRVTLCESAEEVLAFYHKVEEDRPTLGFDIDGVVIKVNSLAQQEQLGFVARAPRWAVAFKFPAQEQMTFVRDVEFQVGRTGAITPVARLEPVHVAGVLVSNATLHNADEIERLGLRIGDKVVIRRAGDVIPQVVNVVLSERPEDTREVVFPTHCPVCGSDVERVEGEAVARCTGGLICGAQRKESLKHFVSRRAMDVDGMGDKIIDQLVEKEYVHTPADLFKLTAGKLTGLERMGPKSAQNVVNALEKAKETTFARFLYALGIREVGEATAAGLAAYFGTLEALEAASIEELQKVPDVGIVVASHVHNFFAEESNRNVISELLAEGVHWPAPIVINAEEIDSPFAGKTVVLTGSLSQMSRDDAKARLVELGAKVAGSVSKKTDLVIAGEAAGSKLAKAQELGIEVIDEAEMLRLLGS
Sequence of Guanlyate kinase (Q0TBG1 whole entry): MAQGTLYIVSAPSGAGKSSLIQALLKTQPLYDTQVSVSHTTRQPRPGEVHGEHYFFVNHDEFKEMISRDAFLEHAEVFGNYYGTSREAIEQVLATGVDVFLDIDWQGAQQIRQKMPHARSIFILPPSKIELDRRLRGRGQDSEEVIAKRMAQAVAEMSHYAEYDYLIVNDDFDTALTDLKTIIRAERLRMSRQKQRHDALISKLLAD
Sequence of MurA (Q3YX52 whole entry): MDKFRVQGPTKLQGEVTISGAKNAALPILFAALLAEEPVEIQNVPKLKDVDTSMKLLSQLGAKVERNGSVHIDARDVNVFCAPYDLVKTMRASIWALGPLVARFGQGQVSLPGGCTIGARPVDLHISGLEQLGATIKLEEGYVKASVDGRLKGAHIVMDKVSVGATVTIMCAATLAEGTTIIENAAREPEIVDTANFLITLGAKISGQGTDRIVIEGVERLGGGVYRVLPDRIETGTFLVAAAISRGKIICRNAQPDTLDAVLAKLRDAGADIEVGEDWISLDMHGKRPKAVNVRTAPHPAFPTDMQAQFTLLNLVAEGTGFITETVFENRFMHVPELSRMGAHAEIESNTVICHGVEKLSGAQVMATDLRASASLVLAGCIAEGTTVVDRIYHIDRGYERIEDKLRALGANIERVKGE
Sequence of DNA polymerase (P10443 whole entry): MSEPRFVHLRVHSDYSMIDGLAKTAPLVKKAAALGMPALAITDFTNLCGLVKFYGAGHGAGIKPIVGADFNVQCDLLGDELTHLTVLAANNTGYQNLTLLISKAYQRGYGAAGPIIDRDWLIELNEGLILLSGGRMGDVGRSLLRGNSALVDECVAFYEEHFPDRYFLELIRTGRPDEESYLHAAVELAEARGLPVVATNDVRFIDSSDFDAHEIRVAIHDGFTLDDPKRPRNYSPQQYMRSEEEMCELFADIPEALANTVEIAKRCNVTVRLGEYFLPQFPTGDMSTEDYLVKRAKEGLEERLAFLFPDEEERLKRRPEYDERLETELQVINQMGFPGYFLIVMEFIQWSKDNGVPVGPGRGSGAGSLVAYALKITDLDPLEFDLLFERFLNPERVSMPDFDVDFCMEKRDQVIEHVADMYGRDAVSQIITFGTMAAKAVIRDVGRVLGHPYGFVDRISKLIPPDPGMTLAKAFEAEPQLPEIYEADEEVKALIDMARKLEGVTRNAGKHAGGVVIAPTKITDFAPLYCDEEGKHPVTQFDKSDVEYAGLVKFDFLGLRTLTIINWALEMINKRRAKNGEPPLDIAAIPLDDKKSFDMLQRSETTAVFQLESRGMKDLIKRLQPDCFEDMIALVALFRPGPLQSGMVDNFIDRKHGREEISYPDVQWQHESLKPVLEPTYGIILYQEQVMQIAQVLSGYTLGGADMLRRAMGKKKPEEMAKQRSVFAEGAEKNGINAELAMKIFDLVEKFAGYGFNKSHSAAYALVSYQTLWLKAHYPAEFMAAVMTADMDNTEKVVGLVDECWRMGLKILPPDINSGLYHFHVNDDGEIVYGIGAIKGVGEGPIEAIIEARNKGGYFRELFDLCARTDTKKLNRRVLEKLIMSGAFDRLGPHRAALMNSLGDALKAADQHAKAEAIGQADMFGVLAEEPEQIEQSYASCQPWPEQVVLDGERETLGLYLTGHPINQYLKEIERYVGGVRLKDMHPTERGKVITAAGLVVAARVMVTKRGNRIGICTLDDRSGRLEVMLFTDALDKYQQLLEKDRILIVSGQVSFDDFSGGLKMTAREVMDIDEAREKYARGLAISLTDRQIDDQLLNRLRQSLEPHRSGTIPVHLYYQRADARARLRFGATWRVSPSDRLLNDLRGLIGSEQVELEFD
Sequence of GlmU (A7ZTU1 whole entry, looked up): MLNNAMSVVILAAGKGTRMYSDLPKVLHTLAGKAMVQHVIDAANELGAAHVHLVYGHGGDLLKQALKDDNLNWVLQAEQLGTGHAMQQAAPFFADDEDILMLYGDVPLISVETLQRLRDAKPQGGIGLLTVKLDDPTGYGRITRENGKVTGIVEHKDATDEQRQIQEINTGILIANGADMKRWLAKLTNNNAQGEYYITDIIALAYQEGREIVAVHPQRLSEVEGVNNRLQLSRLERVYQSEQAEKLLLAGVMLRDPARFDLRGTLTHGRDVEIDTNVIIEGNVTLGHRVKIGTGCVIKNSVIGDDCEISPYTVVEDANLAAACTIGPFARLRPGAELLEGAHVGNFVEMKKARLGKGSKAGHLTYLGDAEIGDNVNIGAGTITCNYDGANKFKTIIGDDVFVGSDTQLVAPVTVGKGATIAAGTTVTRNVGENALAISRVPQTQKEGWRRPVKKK
Sequence of DNA primase (P0ABS7 whole entry): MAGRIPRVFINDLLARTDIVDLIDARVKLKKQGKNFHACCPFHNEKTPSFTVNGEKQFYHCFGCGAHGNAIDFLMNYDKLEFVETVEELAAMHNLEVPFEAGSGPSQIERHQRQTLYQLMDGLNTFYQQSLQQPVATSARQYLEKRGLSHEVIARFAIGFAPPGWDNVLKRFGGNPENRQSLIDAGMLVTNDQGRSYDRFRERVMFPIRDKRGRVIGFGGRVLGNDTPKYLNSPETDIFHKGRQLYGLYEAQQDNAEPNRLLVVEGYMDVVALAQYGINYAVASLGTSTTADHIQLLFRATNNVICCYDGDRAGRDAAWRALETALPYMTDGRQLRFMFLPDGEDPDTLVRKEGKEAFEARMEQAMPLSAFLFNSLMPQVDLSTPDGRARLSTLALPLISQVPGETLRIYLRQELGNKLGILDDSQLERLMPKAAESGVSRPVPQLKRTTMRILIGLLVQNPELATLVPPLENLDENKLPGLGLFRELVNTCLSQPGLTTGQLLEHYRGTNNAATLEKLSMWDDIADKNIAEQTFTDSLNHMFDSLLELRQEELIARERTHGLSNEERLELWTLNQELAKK

Structure (SMILES) | relative enzymatic activity [1] | relative enzymatic activity [2] | relative enzymatic activity [3] | relative enzymatic activity [4] | relative enzymatic activity [5] | relative enzymatic activity [6] | relative enzymatic activity [7] | relative enzymatic activity [8] | relative enzymatic activity [9] | relative enzymatic activity [10] | relative enzymatic activity [11]
CN[C@H]1CN(c2ccc3c(=O)c(C(=O)O)cn(-c4nccs4)c3n2)C[C@@H]1OC | 0.253 ± 0.27 | 0.18 ± 0.16 | 0.706 ± 0.08 | 0.641 ± 0.27 | 0.622 ± 0.13 | 1 ± 0.039 | 0.851 ± 0.064 | 0.603 ± 0.14 | 0.58 ± 0.36 | 0.955 ± 0.21 | 0.769 ± 0.11
CCC1OC(=O)C(C)C(=O)C(C)C(OC2OC(C)CC(N(C)C)C2O)C(C)(OC)CC(C)C(=O)C(C)C2N(CCCCn3cnc(-c4cccnc4)c3)C(=O)OC12C (stereo unspecified) | 0.862 ± 0.39 | 0.396 ± 0.024 | 1.1 ± 0.3 | 1.24 ± 0.3 | 0.854 ± 0.012 | 0.9359 ± 0.0057 | 0.967 ± 0.099 | 0.668 ± 0.05 | 0.525 ± 0.34 | 0.799 ± 0.13 | 0.822 ± 0.037
CO/N=C(\C(=O)N[C@@H]1C(=O)N2C(C(=O)O)=C(C[n+]3ccn4ncccc43)CS[C@H]12)c1nsc(N)n1 | 0.675 ± 0.49 | 0.625 ± 0.3 | 0.891 ± 0.17 | 1.14 ± 0.26 | 0.77 ± 0.018 | 0.999 ± 0.0029 | 0.949 ± 0.069 | 0.305 ± 0.13 | 0.591 ± 0.38 | 0.909 ± 0.24 | 0.8278 ± 0.0046
CC1CN(c2c(F)c(F)c3c(=O)c(C(=O)O)cn(C4CC4)c3c2F)CC(C)N1 (stereo unspecified) | 0.063 ± 0.089 | 0.599 ± 0.21 | 1.09 ± 0.085 | 0.509 ± 0.72 | 0.8561 ± 0.0075 | 0.97 ± 0.066 | 0.949 ± 0.073 | 0.676 ± 0.015 | 0.597 ± 0.41 | 1.09 ± 0.014 | 0.847 ± 0.13
CON=C(C(=O)NC1C(=O)N2C(C(=O)[O-])=C(COC(C)=O)CSC12)c1csc(N)n1.[Na+] (stereo unspecified) | 0.696 ± 0.52 | 0.4103 ± 0.0017 | 0.569 ± 0.58 | 1.11 ± 0.28 | 0.68 ± 0.16 | 0.914 ± 0.13 | 1.04 ± 0.053 | 0.0697 ± 0.016 | 0.575 ± 0.37 | 0.939 ± 0.19 | 0.608 ± 0.48
CC1CCc2cc(F)cc3c(=O)c(C(=O)O)cn1c23 (stereo unspecified) | 0.0609 ± 0.086 | 0.593 ± 0.15 | 0.937 ± 0.35 | 1.41 ± 0.53 | 0.655 ± 0.13 | 0.9984 ± 0.0089 | 1.03 ± 0.1 | 0.715 ± 0.16 | 0.568 ± 0.39 | 0.97 ± 0.2 | 1.04 ± 0.22
Oc1c(Cl)cc(Cl)c(Cl)c1Cc1c(O)c(Cl)cc(Cl)c1Cl | 0.191 ± 0.12 | 0.06883 ± 0.00038 | 0.514 ± 0.1 | 0.222 ± 0.019 | 0.436 ± 0.0013 | 1.07 ± 0.11 | 0.162 ± 0.0089 | 0.899 ± 0.6 | 1.25 ± 0.89 | 0.446 ± 0.1 | 0.293 ± 0.0084
CCn1cc(C(=O)O)c(=O)c2cc(F)c(N3CCN(C)CC3)cc21.CS(=O)(=O)O | 0.0308 ± 0.043 | 0.573 ± 0.14 | 1.16 ± 0.29 | 1.27 ± 0.33 | 0.843 ± 0.025 | 0.944 ± 0.037 | 0.919 ± 0.11 | 0.696 ± 0.11 | 0.589 ± 0.41 | 1.109 ± 0.0024 | 0.862 ± 0.089
COC1(NC(=O)Cc2cccs2)C(=O)N2C(C(=O)[O-])=C(COC(N)=O)CSC21.[Na+] (stereo unspecified) | 1.11 ± 0.041 | 0.48 ± 0.015 | 0.855 ± 0.14 | 1.41 ± 0.51 | 0.663 ± 0.13 | 0.984 ± 0.011 | 1.08 ± 0.062 | 0.0814 ± 0.021 | 0.574 ± 0.37 | 1.01 ± 0.21 | 0.829 ± 0.017
COC(=O)N/N=C/c1ccc([N+](=O)[O-])o1 | 0.742 ± 0.39 | 0.508 ± 0.072 | 0.9684 ± 0.0075 | 0.516 ± 0.72 | 0.841 ± 0.017 | 1.02 ± 0.019 | 0.942 ± 0.11 | 0.255 ± 0.17 | 0.636 ± 0.45 | 0.961 ± 0.21 | 0.918 ± 0.14
O=C(NC(CO)C(O)c1ccc([N+](=O)[O-])cc1)C(Cl)Cl (stereo unspecified) | 1.08 ± 0.086 | 0.453 ± 0.012 | 0.947 ± 0.19 | 1.34 ± 0.4 | 0.725 ± 0.2 | 0.972 ± 0.052 | 1.04 ± 0.047 | 0.8 ± 0.18 | 0.548 ± 0.34 | 0.96 ± 0.2 | 0.86 ± 0.028
CN(C)[C@@H]1C(=O)[C@@H](C(N)=O)C(=O)[C@@]2(O)C(=O)[C@@H]3C(=O)c4c(O)c(NC(=O)CN5CCCC5)cc(F)c4C[C@H]3C[C@@H]12 | 0.0486 ± 0.069 | 0.103 ± 0.0053 | 0.94816 ± 9.1e-05 | 1.06 ± 0.31 | 0.456 ± 0.15 | 0.9445 ± 0.0056 | 0.347 ± 0.035 | 0.63 ± 0.26 | 0.632 ± 0.45 | 0.943 ± 0.19 | 0.118 ± 0.028
CC[C@@H]1OC(=O)[C@H](C)[C@@H](O[C@H]2C[C@@](C)(OC)[C@@H](O)[C@H](C)O2)[C@H](C)[C@@H](O[C@@H]2O[C@H](C)C[C@H](N(C)C)[C@H]2O)[C@](C)(O)C[C@@H](C)/C(=N\OCOCCOC)[C@H](C)[C@@H](O)[C@]1(C)O | 0.682 ± 0.5 | 0.568 ± 0.081 | 0.8031 ± 0.0034 | 0.48 ± 0.67 | 0.8559 ± 0.0026 | 0.895 ± 0.076 | 0.922 ± 0.026 | 0.852 ± 0.19 | 0.583 ± 0.4 | 1.12 ± 0.015 | 0.884 ± 0.17
O=C1CN(/N=C/c2ccc([N+](=O)[O-])o2)C(=O)N1 | 0.715 ± 0.42 | 0.621 ± 0.24 | 0.855 ± 0.16 | 0.649 ± 0.36 | 0.764 ± 0.037 | 0.999 ± 0.044 | 0.842 ± 0.048 | 0.665 ± 0.11 | 0.481 ± 0.61 | 0.963 ± 0.21 | 0.745 ± 0.068
NCC1OC(OC2C(N)CC(N)C(OC3OC(CO)C(O)C(N)C3O)C2O)C(N)C(O)C1O.O=S(=O)(O)O (stereo unspecified) | 0.685 ± 0.063 | 0.381 ± 0.53 | 0.834 ± 0.15 | 0.924 ± 0.43 | 0.539 ± 0.052 | 0.956 ± 0.069 | 0.589 ± 0.046 | 0.257 ± 0.04 | 0.647 ± 0.44 | 0.958 ± 0.17 | 0.537 ± 0.016
CC[C@@H](C)CCCCC(=O)N[C@@H](CCN)C(=O)N[C@H](C(=O)N[C@@H](CCN)C(=O)N[C@H]1CCNC(=O)[C@H]([C@@H](C)O)NC(=O)[C@H](CCN)NC(=O)[C@H](CCN)NC(=O)[C@H](CC(C)C)NC(=O)[C@@H](Cc2ccccc2)NC(=O)[C@@H](CCN)NC1=O)[C@@H](C)O | 1.66 ± 0.37 | 0.0939 ± 0.022 | 0.701 ± 0.47 | 0.34 ± 0.059 | 0.616 ± 0.13 | 1.11 ± 0.016 | 0.449 ± 0.055 | 0.646 ± 0.21 | 0.674 ± 0.44 | 0.991 ± 0.22 | 0.46 ± 0.03
